The list is not random: actives were taken first. Their share in the collection is about 6.2%.
Lassa entry inh – qHTS for Inhibitors of binding or entry into cells for Lassa Virus | 300,000 compounds, 1.2% hits | Potency, µM (titrated, usually from 37.9 µM), for inactives: at the highest dose activity change, negative = inhibition, hits mostly inhibitors | Lassa virus pseudotype entry inhibition, cell reporter; calls by dose curve; tested in HEK293 cells; note: potency is the fitted concentration of half-maximal effect; nearly all actives have a fitted effect of over 50% in size
HCMV inh – qHTS Assay for inhibitors of the human cytomegalovirus (HCMV); activity change, negative = inhibition, % at 57.5 µM; AID 1259415, 2018; 410,000 compounds, 4.5% hits; HFF cells, HCMV-luciferase reporter, 72 h; active compounds read low; in the data active = activity change below about -60%; inconclusive = no clear call, values can overlap the other calls; inactive = above about -39%
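Inhibition of viral replication was scored as loss of reporter luminescence in HFFs infected with HCMV-luciferase (MOI 1 PFU/cell) for 72 h; compounds tested at 2 doses, normalized to buffer and Salinomycin controls.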
Marburg entry inh – qHTS for inhibitors of binding or entry into cells for Marburg Virus; Potency, µM (series often up to 37.8 µM), without a hit: at the highest dose activity change, negative = inhibition, actives largely listed as inhibitors; Marburg virus pseudotyped entry inhibition, cell reporter; 300,000 compounds, 1.8% hits; calls by dose curve; tested in HEK293 cells; note: potency is the fitted concentration of half-maximal effect
FMDV antiviral – High Throughput Screening for Foot and Mouth Disease Virus Antivirals | Potency, µM (top dose mostly 57.9 µM), inactives show top-dose activity change, negative = inhibition, hits mostly inhibitors | FMDV antiviral cell-based qHTS | AID 1159524, 2015 | 410,000 compounds, 1.2% hits; calls by dose curve; tested in HEK293T cells; note: read-out not given here; potency is the fitted concentration of half-maximal effect; nearly all actives have a fitted effect of over 45% in size
Active calls of the source: *; u = inconclusive; x = no result shown; [ ] = another dose, or the depositor's remark. % is set by controls: 0 for no effect and ±100 for the full control effect.

SMILES | Lassa entry inh | HCMV inh | Marburg entry inh | FMDV antiviral
COc1ccccc1CN1C(=O)[C@@H]2Cc3c([nH]c4ccccc34)C(C)(C)N2C1=O | x | -17 | x | 28µM*
CC(C)(C)[C@H](N)C(=O)N[C@H]1CCC2C3CC=C4C[C@@H](O)CC[C@]4(C)C3CC[C@@]21C (stereo not given in full) | u | -99* | u | -12%
Cc1cc2c(=O)n(Cc3ccco3)c(SCC(=O)c3ccc(Cl)s3)nc2s1 | u | -65* | u | u
Cc1ccc(NS(=O)(=O)c2c(C)nc3sccn3c2=O)c(Cl)c1 | 20%[46.1 µM] | 8 | 6%[46.1 µM] | 19%
CC1CCC(N2CC(=O)N(C3CCCC3)C(c3ccc(Cl)cc3)C2=O)CC1 (stereo not given) | 28%[46.1 µM] | -13 | x | -24%
Cc1noc(C)c1-c1ccc2ncnc(Nc3ccccc3)c2c1 | x | x | x | -7%
O=C(/C=C/c1ccc([N+](=O)[O-])cc1)c1cccs1 | x | -76* | x | 2%
COc1cc2c(cc1OC)C(c1cc(Br)ccc1F)N(C(=O)CCl)CC2 (stereo not given) | x | -93* | -4% | 28µM*
O=C(NCc1ccncc1)[C@@H]1CCCN1C(=O)[C@@H]1CCCN1C(=O)c1ccccc1 | x | -4 | x | -26%
COc1ccccc1C1N(c2ccc(Cl)cc2)C(=O)C2CCCN21 (stereo not given) | u | -75* | 4.6µM* | -15%
O=C(NCc1ccccn1)c1nn(-c2ccccc2F)nc1CO | u | u | 3%[46.1 µM] | 0%
CCC(O)CNC(=O)c1cnn(-c2nccc(-c3cc(C)sc3C)n2)c1C1CC1 (stereo not given) | x | x | x | 36%
CC(C)c1ccc(Oc2cccc3c2S(=O)(=O)N(C2CCCC2)CC(COCc2ccccc2)O3)cc1 (stereo not given) | x | -31 | x | 4%
Cc1nn(C(C)C(=O)Nc2ccccc2Cl)c(=O)c2nn(-c3ccccc3)c(C)c12 (stereo not given) | u | -62* | u | 24%
COc1cc2c(cc1OC)C(COc1ccc3c(C)cc(=O)oc3c1)N(C(=O)c1cccc(OC)c1OC)CC2 (stereo not given) | 2.8µM* | 10 | -5%[46.1 µM] | -30%
CC(S(=O)(=O)c1ccccc1)S(=O)(=O)c1ccccc1 | x | 30 | x | 11%
c1ccc(-c2nnsc2-c2ncc[nH]2)cc1 | 11% | -15 | u | -8%
O=S(=O)(c1cccs1)N1CCN(C/C=C/c2ccccc2)CC1 | -15% | -14 | -16%[46.1 µM] | -11%
CCOC(=O)/C(=N\Nc1ncnc2ccccc12)c1ccc(C)cc1 | 1.1µM* | 150 | u | u
Cc1ccc(F)cc1S(=O)(=O)NCc1nc(N2CCCC2)c2cccc(C)c2n1 | x | x | x | -13%
Cc1cccc(C)c1NC(=O)CSc1nc(C)c(CC(=O)c2ccc(Br)cc2)c(C)c1C#N | 18µM* | 43 | u | 0%
Fc1ccccc1COc1cccc(/C=N/n2cnnc2)c1 | 17% | -26 | u | -28%
Cc1cccc(C)c1NC(=O)C1(C)CSCC(=O)N1C1CCN(Cc2ccccc2)CC1 (stereo not given) | x | -68* | x | -12%
Cc1ccc(S(=O)(=O)NCC(Nc2cccc(Cl)c2)c2ccccc2)cc1 (stereo not given) | u | -103* | u | -1%
Fc1ccc(NC(=S)NN=Cc2ccccc2Cl)cc1 | -10%[46.1 µM] | -16 | u | 5%
SMILES | Lassa entry inh | HCMV inh | Marburg entry inh | FMDV antiviral
Cc1ccc(Cl)cc1N1CCN(C(=O)c2noc3c2CCCC3)CC1 | -12%[46.1 µM] | 48 | x | -10%
Nn1c(SCc2cccc(Oc3ccccc3)c2)nnc1C(F)(F)F | 0% | -73* | u | 6%
Cc1ccc2oc(-c3ccc(NC(=O)c4ccc5c(c4)OCO5)cc3)nc2c1 | 7% | -37 | 2% | 22%
Cc1ccc(Cn2c(C)c(C(=O)NCc3ccc(Cl)c(Cl)c3)sc2=O)cc1 | x | -6 | x | -16%
CC1=C(O)C(=O)C=C2C1=CC=C1C2(C)CCC2(C)C3CC(C)(C(=O)O)CCC3(C)CCC12C (stereo not given) | u | -78* | 2.8µM* | -11%
O=C1/C(=C/c2cccs2)SC(=S)N1CCCC(=O)N(CCO)c1ccccc1 | u | -98* | 4%[46.1 µM] | -20%
CCc1nc(N)nc(N)c1-c1ccc(Cl)c(N=[N+]=[N-])c1 | u | -79* | u | u
COCC1CCCN(c2nc(CN3CCN(C(=O)c4ccco4)CC3)nc3ccccc23)C1 (stereo not given) | x | x | x | 3%
O=C(Nc1ccc2snnc2c1)Nc1cccc2ccccc12 | u | -88* | u | 21%
CC1(C(=O)NS(=O)(=O)Cc2ccccc2)CCN1C(=O)Cc1ccccc1 (stereo not given) | x | -14 | x | -6%
CCN(CC)CCCNC(=O)c1c(C)oc2ncnc(N3CCOCC3)c12 | -2%[46.1 µM] | 27 | x | -9%
COc1ccc(C(=O)Nc2ccc(OCc3ccccc3)cc2)cc1[N+](=O)[O-] | -9% | 10 | u | 0%

Screening data from PubChem BioAssay.
